Experimental data published in the supplement of paper PMC10849652.
The full data set covers some 7,900 targets. This sample favours those with a hit. About 0.6% of all pairs of compound and target were hits.

Experiments:
Assay in all cases: log2 fold change, soluble protein after heating vs DMSO (PISA); higher = thermal stabilisation; K562 cells, 10 uM, 30 min; active = over 0.2 and 3.5 SD of the protein, either way, in both replicates (recomputed)
[1] = compound: C1=CC=C(C=C1)[C@H](COC2=CC3=C(C=C2)NC(=O)N3)NC(=O)C4=CC=CN(C4=O)CC5=CC(=C(C=C5)F)F
How it was run: (§1)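 K562 cells (2×10^6 cells/mL) were treated with 10 μM compound for 30 min, and aliquots were heated for 3 min over 48°C-58°C. Pooled aliquots were extracted in PBS with 0.5% NP-40 at 4°C, and the supernatant after 21,000xg for 90 min was measured by TMTpro 16plex LC-MS/MS with channel sums equalised. Reported thermal stability, relative to control samples and from duplicates, is a log2 fold change.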

[2] = compound: CC1=C(SC2=C1C(=N[C@H](C3=NN=C(N32)C)CC(=O)N)C4=CC=C(C=C4)Cl)C
How it was run: as §1

[3] = compound: CC1=C2C(=CC=C1)N=C(N(C2=O)C3=CC=CC=C3C)CN4C=NC5=C(N=CN=C54)N
How it was run: as §1

[4] = compound: Cc1sc2c(c1C)C(c1ccc(Cl)cc1)=N[C@@H](CC(=O)OC(C)(C)C)c1nnc(C)n1-2
How it was run: as §1

[5] = compound: c1ccc([C@@H]2C[C@H]2NC2CCNCC2)cc1
How it was run: as §1

Measured: log2 fold change

ITPRIP (UniProt Q8IWB1)
Sequence of UniProt Q8IWB1 (Q8IWB1 whole entry, looked up): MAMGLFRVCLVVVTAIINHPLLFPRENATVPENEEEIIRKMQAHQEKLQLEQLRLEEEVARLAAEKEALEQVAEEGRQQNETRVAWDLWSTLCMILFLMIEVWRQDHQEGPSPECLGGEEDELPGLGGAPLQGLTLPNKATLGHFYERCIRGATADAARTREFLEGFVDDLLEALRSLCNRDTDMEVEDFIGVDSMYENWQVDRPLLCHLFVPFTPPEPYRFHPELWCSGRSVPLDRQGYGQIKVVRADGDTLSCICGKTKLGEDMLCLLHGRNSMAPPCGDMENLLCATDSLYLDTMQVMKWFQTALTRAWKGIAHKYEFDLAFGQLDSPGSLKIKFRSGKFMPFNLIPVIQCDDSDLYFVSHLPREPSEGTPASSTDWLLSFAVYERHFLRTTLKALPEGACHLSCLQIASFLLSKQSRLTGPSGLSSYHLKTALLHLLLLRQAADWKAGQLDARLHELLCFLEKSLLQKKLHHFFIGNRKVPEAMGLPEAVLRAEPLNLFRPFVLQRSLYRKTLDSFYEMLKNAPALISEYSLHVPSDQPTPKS
inactive: [1] -0.024 | [2] 0.096 | [3] 0.054 | [4] -0.081 | [5] 0.027

MAP2K2 (UniProt P36507)
Sequence of UniProt P36507 (P36507 whole entry, looked up): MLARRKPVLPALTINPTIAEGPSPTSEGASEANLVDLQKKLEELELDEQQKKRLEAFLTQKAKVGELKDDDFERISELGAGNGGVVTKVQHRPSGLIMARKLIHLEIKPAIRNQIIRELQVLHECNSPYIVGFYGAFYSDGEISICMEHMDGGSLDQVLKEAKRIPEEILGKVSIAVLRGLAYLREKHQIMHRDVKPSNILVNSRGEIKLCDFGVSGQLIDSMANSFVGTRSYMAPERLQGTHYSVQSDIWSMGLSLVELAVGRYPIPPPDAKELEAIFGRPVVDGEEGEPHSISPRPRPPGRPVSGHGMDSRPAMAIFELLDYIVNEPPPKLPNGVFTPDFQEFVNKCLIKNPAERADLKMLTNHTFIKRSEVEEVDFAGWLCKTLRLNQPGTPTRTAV
inactive: [1] 0.034 | [2] 0.065 | [3] 0.073 | [4] -0.027 | [5] -0.067

LPIN1 isoform 7 (UniProt Q14693)
Sequence of UniProt Q14693 (Q14693 whole entry, looked up): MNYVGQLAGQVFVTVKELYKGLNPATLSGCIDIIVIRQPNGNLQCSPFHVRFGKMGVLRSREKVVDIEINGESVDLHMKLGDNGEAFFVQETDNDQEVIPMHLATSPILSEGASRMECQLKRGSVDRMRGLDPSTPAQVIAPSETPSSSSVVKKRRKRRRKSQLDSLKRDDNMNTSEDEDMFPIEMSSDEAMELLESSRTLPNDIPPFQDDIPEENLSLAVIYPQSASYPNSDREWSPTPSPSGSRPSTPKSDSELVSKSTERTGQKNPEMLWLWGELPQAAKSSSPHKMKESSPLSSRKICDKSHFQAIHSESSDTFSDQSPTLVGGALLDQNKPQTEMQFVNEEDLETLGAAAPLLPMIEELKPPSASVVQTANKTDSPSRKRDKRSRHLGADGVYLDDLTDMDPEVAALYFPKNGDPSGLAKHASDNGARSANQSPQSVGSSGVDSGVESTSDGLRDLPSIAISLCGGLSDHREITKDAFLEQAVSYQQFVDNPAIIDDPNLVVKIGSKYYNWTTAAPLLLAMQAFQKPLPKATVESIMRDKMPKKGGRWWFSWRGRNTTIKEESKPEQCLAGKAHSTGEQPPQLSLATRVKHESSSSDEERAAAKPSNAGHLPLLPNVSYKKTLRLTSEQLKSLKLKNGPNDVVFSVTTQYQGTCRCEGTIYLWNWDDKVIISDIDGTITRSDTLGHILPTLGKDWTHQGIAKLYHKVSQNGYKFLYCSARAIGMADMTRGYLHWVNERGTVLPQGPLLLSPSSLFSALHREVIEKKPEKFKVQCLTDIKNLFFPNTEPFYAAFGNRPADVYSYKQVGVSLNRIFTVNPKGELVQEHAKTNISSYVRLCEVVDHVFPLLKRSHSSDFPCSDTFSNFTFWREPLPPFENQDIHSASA
inactive: [1] -0.071 | [2] 0.086 | [3] 0.071 | [4] 0.02 | [5] 0.023

KIF2C (UniProt Q99661)
Sequence of UniProt Q99661 (Q99661 whole entry, looked up): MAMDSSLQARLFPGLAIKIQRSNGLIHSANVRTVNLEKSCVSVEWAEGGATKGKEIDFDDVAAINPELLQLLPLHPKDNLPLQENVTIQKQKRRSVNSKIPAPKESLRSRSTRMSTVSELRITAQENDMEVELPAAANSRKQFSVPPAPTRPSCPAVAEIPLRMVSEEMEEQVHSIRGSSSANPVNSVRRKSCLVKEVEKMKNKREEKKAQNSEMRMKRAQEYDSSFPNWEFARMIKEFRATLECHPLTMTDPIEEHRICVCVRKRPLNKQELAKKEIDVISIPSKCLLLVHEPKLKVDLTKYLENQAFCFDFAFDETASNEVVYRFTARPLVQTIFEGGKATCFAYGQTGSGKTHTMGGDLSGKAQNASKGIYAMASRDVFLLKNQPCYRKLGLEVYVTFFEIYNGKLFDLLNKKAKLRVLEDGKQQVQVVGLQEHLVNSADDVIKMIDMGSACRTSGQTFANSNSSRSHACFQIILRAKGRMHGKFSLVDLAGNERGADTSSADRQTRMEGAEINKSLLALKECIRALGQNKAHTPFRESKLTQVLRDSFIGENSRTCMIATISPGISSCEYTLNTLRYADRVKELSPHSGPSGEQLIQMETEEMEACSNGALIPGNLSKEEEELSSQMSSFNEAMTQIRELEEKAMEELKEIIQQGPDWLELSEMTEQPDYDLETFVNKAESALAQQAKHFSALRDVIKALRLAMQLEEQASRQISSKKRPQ
inactive: [1] -0.062 | [2] -0.021 | [3] 0.094 | [4] 0.002 | [5] -0.029

ME2 (UniProt P23368)
Sequence of UniProt P23368 (P23368 whole entry, looked up): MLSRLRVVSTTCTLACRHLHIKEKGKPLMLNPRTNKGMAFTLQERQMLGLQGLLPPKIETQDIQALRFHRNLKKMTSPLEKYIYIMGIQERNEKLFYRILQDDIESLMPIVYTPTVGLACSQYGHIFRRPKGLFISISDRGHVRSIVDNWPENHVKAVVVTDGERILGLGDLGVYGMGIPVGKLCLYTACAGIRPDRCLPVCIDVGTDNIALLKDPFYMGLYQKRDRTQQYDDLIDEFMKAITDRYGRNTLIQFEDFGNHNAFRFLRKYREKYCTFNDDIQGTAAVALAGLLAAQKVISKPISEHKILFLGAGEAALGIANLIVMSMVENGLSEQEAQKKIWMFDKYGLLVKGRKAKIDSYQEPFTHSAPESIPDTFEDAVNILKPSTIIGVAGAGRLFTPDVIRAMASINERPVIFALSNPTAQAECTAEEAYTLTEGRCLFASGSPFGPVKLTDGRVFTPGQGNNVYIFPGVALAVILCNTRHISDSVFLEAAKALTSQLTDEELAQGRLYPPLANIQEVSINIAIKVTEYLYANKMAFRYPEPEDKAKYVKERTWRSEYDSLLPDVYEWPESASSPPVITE
inactive: [1] 0.046 | [2] 0.073 | [3] 0.078 | [4] -0.086 | [5] 0.09

LUZP1 (UniProt Q86V48)
Sequence of UniProt Q86V48 (Q86V48 whole entry, looked up): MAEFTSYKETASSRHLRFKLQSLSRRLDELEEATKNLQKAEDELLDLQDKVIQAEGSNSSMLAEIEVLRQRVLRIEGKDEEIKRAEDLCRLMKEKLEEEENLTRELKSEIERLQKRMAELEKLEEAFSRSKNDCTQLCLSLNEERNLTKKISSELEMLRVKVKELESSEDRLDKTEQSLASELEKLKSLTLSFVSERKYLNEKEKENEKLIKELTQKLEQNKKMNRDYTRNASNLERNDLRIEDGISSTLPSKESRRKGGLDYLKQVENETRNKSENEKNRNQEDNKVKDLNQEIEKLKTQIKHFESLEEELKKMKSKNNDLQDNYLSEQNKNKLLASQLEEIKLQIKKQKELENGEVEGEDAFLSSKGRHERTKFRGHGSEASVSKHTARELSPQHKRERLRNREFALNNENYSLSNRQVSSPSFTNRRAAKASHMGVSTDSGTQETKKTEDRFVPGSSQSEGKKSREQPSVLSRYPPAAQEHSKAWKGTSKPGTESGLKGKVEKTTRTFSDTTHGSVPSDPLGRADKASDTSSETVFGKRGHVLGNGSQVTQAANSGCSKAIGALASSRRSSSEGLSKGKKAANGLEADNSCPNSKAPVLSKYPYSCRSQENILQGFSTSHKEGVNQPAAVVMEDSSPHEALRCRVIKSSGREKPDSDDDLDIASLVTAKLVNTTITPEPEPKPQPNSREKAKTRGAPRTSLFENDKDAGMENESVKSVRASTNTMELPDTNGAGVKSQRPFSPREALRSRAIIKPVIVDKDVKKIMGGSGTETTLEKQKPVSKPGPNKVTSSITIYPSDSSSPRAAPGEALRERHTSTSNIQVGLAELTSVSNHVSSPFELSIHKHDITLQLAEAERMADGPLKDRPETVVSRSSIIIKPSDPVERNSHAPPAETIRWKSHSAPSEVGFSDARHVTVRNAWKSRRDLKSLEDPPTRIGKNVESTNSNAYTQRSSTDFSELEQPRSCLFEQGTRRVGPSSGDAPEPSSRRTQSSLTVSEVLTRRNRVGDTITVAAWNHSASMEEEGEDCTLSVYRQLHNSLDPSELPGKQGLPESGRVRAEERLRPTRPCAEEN
inactive: [1] -0.053 | [2] -0.141 | [3] -0.171 | [4] -0.217 | [5] -0.201

KRAS isoform 2 (UniProt P01116)
Sequence of UniProt P01116 (P01116 whole entry, looked up): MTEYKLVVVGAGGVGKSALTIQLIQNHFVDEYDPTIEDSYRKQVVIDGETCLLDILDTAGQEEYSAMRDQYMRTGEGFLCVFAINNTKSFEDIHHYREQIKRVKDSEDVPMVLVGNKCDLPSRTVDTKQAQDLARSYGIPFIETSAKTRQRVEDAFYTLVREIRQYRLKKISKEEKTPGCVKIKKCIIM
inactive: [1] -0.002 | [2] -0.065 | [3] 0.096 | [4] 0.005 | [5] 0.053

KIF1B isoform 4 (UniProt O60333)
inactive: [1] -0.035 | [2] 0.027 | [3] 0.042 | [4] -0.025 | [5] -0.048

ILF3 (UniProt Q12906)
inactive: [1] 0.06

KPNA6 (UniProt O60684)
inactive: [1] -0.017 | [2] -0.046 | [3] 0.093 | [4] 0.105 | [5] 0.07
